High-throughput results deposited in PubChem BioAssay by Sanford-Burnham Center for Chemical Genomics.
CYP2C9 inhib – blocks human cytochrome P450 2C9; inhibition, % at 5 µM; 96,000 compounds, 20% hits; CYP2C9 Supersomes, luciferin-H conversion, luminescence;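 active means blocking of liver enzyme CYP2C9 beyond about 50% at 5 µM, limit read from the data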
PTK2B oligo ant – Pyk2 (human) oligomerization antagonism; Q293 cells, Pyk2 FERM NanoBiT luminescence; stronger effect = lower value; AID 1347419; Q14289; 99,000 compounds, 0.83% hits; z-score (the deposit names both 25 µM and 10 µM);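 active means Z-score of -3 or lower, scaled per plate to the spread of control and sample wells; inactive means z-score above -3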;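 further: negative z-score means lost luminescence so less FERM oligomerization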
CYP2C9 act – CYP2C9 (human) activation; P11712; recombinant CYP2C9, luciferin-H conversion, luminescence; stronger effect = higher value; factor 1 = untreated enzyme, 0 = blocked; activation factor at 5 µM; 96,000 compounds, 1.4% hits; AID 1024;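 active means activation factor of 2 or more for CYP2C9 at a 5 µM dose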;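 further: 0 = sulfaphenazole-blocked wells and 1 = vehicle-only wells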
CYP2C19 activ – increases human CYP2C19 enzyme activity; P33261; recombinant CYP2C19, luciferin-H EGE luminescence; stronger effect = higher value; 0 = fully inhibited enzyme, 1 = untreated enzyme; activation factor at 5 µM; 96,000 tested, under 10 active;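 active means activation factor of at least 2 at 5 µM in the primary screen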;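 further: 0 = wells with 2.5 mM tranylcypromine and 1 = vehicle-only wells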
Target sequence (P33261 whole entry, looked up): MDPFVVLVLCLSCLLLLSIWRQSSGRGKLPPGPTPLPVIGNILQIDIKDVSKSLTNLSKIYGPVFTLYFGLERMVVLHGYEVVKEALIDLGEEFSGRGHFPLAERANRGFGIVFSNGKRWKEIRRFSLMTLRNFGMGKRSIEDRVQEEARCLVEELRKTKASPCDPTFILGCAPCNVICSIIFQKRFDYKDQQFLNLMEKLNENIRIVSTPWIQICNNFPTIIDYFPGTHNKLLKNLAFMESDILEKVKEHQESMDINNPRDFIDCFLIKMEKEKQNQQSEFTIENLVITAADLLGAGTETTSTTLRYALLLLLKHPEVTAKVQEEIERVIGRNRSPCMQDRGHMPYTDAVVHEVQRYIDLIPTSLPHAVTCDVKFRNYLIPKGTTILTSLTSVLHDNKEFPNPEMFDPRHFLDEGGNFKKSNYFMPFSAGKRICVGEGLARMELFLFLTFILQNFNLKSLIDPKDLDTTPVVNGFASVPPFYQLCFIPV
CYP2C19 inhib – blocks human cytochrome P450 2C19; P33261; CYP2C19 Supersomes, luciferin-H EGE luminescence, 30 min; inhibition, % at 5 µM; 96,000 compounds, 21% hits; AID 778;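 active means CYP2C19 inhibition above a set limit at 5 µM in the primary screen, cut at about 50% in these data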;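 further: plate controls were negative control wells for no effect and 2.5 mM tranylcypromine positive control for full effect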
Starred values were filed as active, the others as inactive; . = no result given. A selection: hits, their analogues and other compounds. The true share with any hit is near 28%.

SMILES	CYP2C9 inhib	PTK2B oligo ant	CYP2C9 act	CYP2C19 activ	CYP2C19 inhib
CCOc1cc(CNCCSc2nnnn2C)cc(Br)c1OCc1ccccc1F	37	-0.51	0.6	0.2	84*
COc1ccccc1NC(=O)Cn1nc(-c2ccc(Cl)cc2)c2ccccc2c1=O	70*	0.56	0.3	0.6	41
CCC(Sc1ncnc2sc(C)c(C)c12)C(=O)OC (stereo not drawn)	93*	1.9	0.1	0.4	65*
CC(C)OCCCNC(=O)c1ccc(NS(C)(=O)=O)cc1	-8	-0.93	1.1	1	-4
CN(Cc1ccccc1)C(=O)CSc1nc2c(c(C(F)(F)F)n1)CCc1ccccc1-2	.	-0.98	.	.	.
CSc1nnc(-c2nnc(SC)n2-c2ccccc2)n1-c1ccccc1	-4	-0.23	1	1	1
COC(CN1C(=O)C(O)=C(C(C)=O)C1c1ccccn1)OC (stereo not drawn)	15	0.78	0.8	0.9	7
COC(=O)c1sccc1NC(=S)N1CC(C)CC(C)C1 (stereo not drawn)	70*	1.5	0.3	0.2	83*
CCCC(=O)Nc1ccc(Cl)c(NC(=O)c2cccnc2Cl)c1	8	-1.1	0.9	1	2
COc1cc(C(=O)Nc2ccc(S(=O)(=O)NC(C)(C)C)cc2)cc(OC)c1OC	46	-0.13	0.5	1	4
COC(=O)CC(NC(=O)c1ccco1)c1cccc2ccccc12 (stereo not drawn)	21	-0.5	0.8	0.4	64*
CCCOc1ccc(C(=O)c2nc3c(n2O)CCCC3)cc1	24	-1.3	0.8	0.9	6
O=C(CN1CCN(c2ccccn2)CC1)NCCc1ccccc1	36	0.12	0.6	0.9	12
O=S(=O)(c1cccs1)N1CCN(Cc2nc3ccccc3s2)CC1	83*	1.1	0.2	0.2	85*
COc1ccccc1NC(=O)C(C/C=C(/C)Cl)C(C)=O (stereo not drawn)	.	0.27	.	.	.
O=C(CSc1nnnn1-c1ccccc1)Nc1ccc(N2CCOCC2)c(Cl)c1	-3	-1.7	1	1	1
Cc1nn(Cc2ccccc2)c2sc(C(=O)N3CCN(Cc4ccc5c(c4)OCO5)CC3)cc12	67*	-0.03	0.3	0.6	39
C/C(N)=C(/C#N)C(=O)CSc1n[nH]c(-c2ccccc2Br)n1	19	0.28	0.8	0	97*
O=c1[nH]ncc2c3ccccc3n(Cc3ccccc3F)c12	6	0.31	0.9	1	1
CCc1c(C)sc(NC(=O)OC)c1C(=O)N1CCCCC1	-2	0.57	1	0.5	52*
Cc1onc(-c2ccccc2)c1C(=O)Nc1nc(-c2ccccc2)cs1	72*	-2.8	0.3	0.3	70*
O=C(Nc1cccc(C(F)(F)F)c1)/C(=C/c1ccco1)NC(=O)c1cccs1	13	-0.52	0.9	0.7	34
COc1ccc(CNC(=O)CSc2nc3nc(C)cc(C)n3n2)cc1	61*	-0.27	0.4	0.8	20
CCCn1c(SCc2cc(=O)[nH]c3ccccc23)nc2c1c(=O)n(C)c(=O)n2C	-3	1.6	1	1.1	-5
O=C(NCCc1ccccc1)c1ccc(-n2cnnn2)cc1	-4	-0.21	1	0.9	8
SMILES	CYP2C9 inhib	PTK2B oligo ant	CYP2C9 act	CYP2C19 activ	CYP2C19 inhib
CNc1nc(Sc2ccc(C)cc2)cc(C(F)(F)F)n1	7	0.33	0.9	1	-1
COc1cccc(-n2c(Cc3cc(=O)[nH]c(=O)[nH]3)nnc2SCC(=O)N2CCC(C)CC2)c1	-13	0.8	1.1	1	1
COc1ccc(-n2c(C)cc(C=O)c2C)cc1Cl	16	-0.19	0.8	0.4	59*
Cc1ccccc1-c1noc(-c2ccc(O)cc2)n1	18	-1.8	0.8	0.4	59*
CC1CCN(CC(=O)N2c3ccccc3CCc3ccccc32)CC1	.	1.6	.	.	.
Cc1ccc2[nH]c3c(c2c1)CN(C(=O)CN1CCSCC1)CC3	15	.	0.8	0.5	51*
Cc1cc(C(=O)COC(=O)C2=NNC(=O)CC2)c(C)n1-c1ccccc1	32	0.28	0.7	0.5	50*
Cc1cccc(NC(=S)N/C(=N/S(=O)(=O)c2ccccc2)c2ccccc2)c1	46	0.41	0.5	0.9	14
Cc1ccc(OCC(O)CNS(=O)(=O)c2ccccc2C(=O)O)cc1 (stereo not drawn)	.	0.05	.	.	.
COc1ccc(OCC(=O)N2CCN(C(=O)c3ccco3)CC2)cc1	8	-0.71	0.9	0.9	8
CCN(CC)C(=O)c1cccc(-c2ccc(OC)cc2)c1	45	-0.83	0.6	0.3	69*
CC1=C(C(=O)OC2CCCCC2)C(c2ccco2)C2=C(CC(C)(C)CC2=O)N1 (stereo not drawn)	3	-3.3*	1	1	1
COc1ccc(C2=Nn3c(nnc3-c3ccc(OC)cc3)SC2)cc1	52*	-2	0.5	0.8	22
